Results from PubChem BioAssay (NCI).
About 79,000 compounds went through this panel and 15% of them were active in at least one assay; those are over-represented in the sample as a whole. The source made the active and inactive calls. Rule as the data show it: active = growth inhibition above about 70%; inactive = the rest.

Assays:
[1] = NCI Yeast Anticancer Drug Screen. Data for the rad52 strain (AID 147);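 also: 0% = growth of vehicle-treated control cultures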; conditions: S. cerevisiae rad52 mutant growth inhibition, active compounds read high
In short: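 Screen used a yeast mutant impaired in DNA repair. After compound exposure, growth was measured. Values reflect inhibition compared with vehicle-treated cells.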

[2] = NCI Yeast Anticancer Drug Screen. Data for the wt1 strain (AID 149);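 also: 0% = growth of vehicle-treated wt1 cultures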; conditions: S. cerevisiae wt1 strain (SPY 50644) growth inhibition, active compounds read high
In short: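 Using yeast strain wt1, compound-induced growth inhibition was determined against vehicle-treated cultures.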

[3] = NCI Yeast Anticancer Drug Screen. Data for the rad50EPP+ strain (AID 151);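 also: 0% = growth of vehicle-treated control cultures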; conditions: S. cerevisiae rad50 mutant strain, active compounds read high
In short: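 Exposing the rad50EPP+ strain to each compound, growth was compared with vehicle-only cultures to give inhibition.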

[4] = NCI Yeast Anticancer Drug Screen. Data for the mgt1 strain (AID 153); conditions: S. cerevisiae mgt1 mutant growth inhibition, active compounds read high
In short: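 Genetically defined yeast (mgt1) treated with compound; inhibition of growth expressed against vehicle-treated controls.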

[5] = NCI Yeast Anticancer Drug Screen. Data for the rad50 strain (AID 155);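 also: 0% = growth of vehicle-only cultures of the same strain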; conditions: S. cerevisiae rad50 strain growth inhibition, active compounds read high
In short: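 Relative growth inhibition (compound vs vehicle) was measured in yeast with a defined repair-gene alteration.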

[6] = NCI Yeast Anticancer Drug Screen. Data for the mec2-1 strain (AID 157); conditions: S. cerevisiae mec2-1 strain, active compounds read high
In short: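 Readout is yeast growth inhibition, normalised to vehicle-treated controls, in the mec2-1 strain exposed to compound.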

[7] = NCI Yeast Anticancer Drug Screen. Data for the rad14 strain (AID 159);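 also: 0% = growth of vehicle-treated control cultures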; conditions: S. cerevisiae rad14 strain growth inhibition, active compounds read high
In short: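 Screen for anticancer potential: a yeast strain altered in DNA damage repair is grown with compound, and reduced growth is quantified against vehicle controls.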

[8] = NCI Yeast Anticancer Drug Screen. Data for the sgs1 mgt1 strain (AID 161);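 also: 0% = growth of cultures given vehicle only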; conditions: S. cerevisiae sgs1 mgt1 strain, active compounds read high
In short: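 Growth of a repair-deficient yeast mutant was monitored after compound treatment and expressed as inhibition relative to vehicle-treated cultures.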

[9] = NCI Yeast Anticancer Drug Screen. Data for the CLN2oe strain (AID 163);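 also: 0% = growth of vehicle-only control cultures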; conditions: S. cerevisiae CLN2oe strain, active compounds read high
In short: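 Values reflect how much compound exposure reduced yeast growth, referenced to vehicle-exposed cells. Assay organism is a strain with a defined genetic change affecting cell-cycle control.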

[10] = NCI Yeast Anticancer Drug Screen. Data for the cln2 rad14 strain (AID 165);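 also: 0% = growth equal to vehicle treated cultures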; conditions: S. cerevisiae cln2 rad14 strain, active compounds read high
In short: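 Relative to vehicle controls, growth inhibition of compound-treated cln2 rad14 yeast was recorded.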

[11] = NCI Yeast Anticancer Drug Screen. Data for the bub3 strain (AID 167); conditions: S. cerevisiae bub3 mutant strain, active compounds read high
In short: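 Screening used yeast with an engineered genetic alteration affecting cell cycle control. Compound-exposed cultures were compared with vehicle cultures, and reduced growth was taken as inhibition.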

[12] = NCI Yeast Anticancer Drug Screen. Data for the wt2 strain (AID 169);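 also: 0% = growth of vehicle-treated yeast cultures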; conditions: S. cerevisiae wt2 strain growth inhibition, active compounds read high
In short: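 Values express reduction in yeast growth under compound treatment, referenced to vehicle-treated cells.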

[13] = NCI Yeast Anticancer Drug Screen. Data for the mlh1 strain (AID 171);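 also: 0% = growth of vehicle-treated control cultures of the same strain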; conditions: S. cerevisiae mlh1 strain growth inhibition, active compounds read high
In short: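 Steps: expose the defined-mutant yeast strain to compound; expose a parallel culture to vehicle; measure growth; express compound effect as inhibition relative to the vehicle culture.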

[14] = NCI Yeast Anticancer Drug Screen. Data for the sgs1 strain (AID 173);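 also: 0% = growth of vehicle-only control cultures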; conditions: S. cerevisiae sgs1 mutant, active compounds read high
In short: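 Treat defined-mutant yeast with compound; measure growth; calculate inhibition relative to vehicle-treated cells.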

[15] = NCI Yeast Anticancer Drug Screen. Data for the mlh1 rad18 strain (AID 175); conditions: S. cerevisiae mlh1 rad18 strain growth inhibition, active compounds read high
In short: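 Test agents were incubated with a yeast strain of defined genotype (DNA damage repair defect). Inhibition of growth was derived by comparison with vehicle-exposed cultures.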

[16] = NCI Yeast Anticancer Drug Screen. Data for the rad18 strain (AID 177); conditions: S. cerevisiae rad18 mutant growth inhibition, active compounds read high
In short: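 A genetically defined yeast mutant impaired in DNA damage repair was treated with test compounds, then its growth was measured against cultures receiving vehicle alone.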

[17] = at 5.0 µM (retest, dose inferred, filed as 0.5)
[18] = at 50.0 µM (retest, dose inferred, filed as 5.0)

Measured: growth inhibition

Cc1[nH]c2ccccc2c1C(c1ccc(N)cc1)c1c(C)[nH]c2ccccc12
active: [5]; [18] 90% | [5]; at 50.0 µM 95.3% | [6]; [18] 94% | [6]; at 50.0 µM 96.4% | [8]; [18] 96% | [8]; at 50.0 µM 98.2% | [11]; [18] 85% | [11]; at 50.0 µM 98.4% | [15]; [18] 96% | [15]; at 50.0 µM 98.5%
inactive: [1]; at 1.2 µM 3% | [1]; at 3.7 µM 3% | [1]; at 11.0 µM -6% | [1]; at 33.0 µM -1% | [1]; at 100.0 µM 41% | [2]; at 1.2 µM -2% | [2]; at 3.7 µM -1% | [2]; at 11.0 µM -2% | [2]; at 33.0 µM -1% | [2]; at 100.0 µM 45% | [3]; at 1.2 µM 4% | [3]; at 3.7 µM -4% | [3]; at 11.0 µM -4% | [3]; at 33.0 µM -2% | [3]; at 100.0 µM -8% | [4]; at 1.2 µM -3% | [4]; at 3.7 µM 0% | [4]; at 11.0 µM 0% | [4]; at 33.0 µM 0% | [4]; at 100.0 µM 48% | [5]; at 1.2 µM 6% | [5]; at 3.7 µM 3% | [5]; [17] 0% | [5]; at 11.0 µM -5% | [5]; at 33.0 µM 1% | [5]; at 100.0 µM 40% | [6]; at 1.2 µM -1% | [6]; at 3.7 µM -1% | [6]; [17] 4% | [6]; at 11.0 µM -1% | [6]; at 33.0 µM -1% | [6]; at 100.0 µM 45% | [7]; at 1.2 µM 5% | [7]; at 3.7 µM 0% | [7]; at 11.0 µM 0% | [7]; at 33.0 µM 6% | [7]; at 100.0 µM 50% | [8]; [17] 8% | [9]; at 1.2 µM -1% | [9]; at 3.7 µM -3% | [9]; at 11.0 µM -6% | [9]; at 33.0 µM 0% | [9]; at 100.0 µM 25% | [10]; [17] 4% | [10]; [18] 45% | [10]; at 50.0 µM 39% | [11]; at 1.2 µM -3% | [11]; at 3.7 µM -3% | [11]; [17] 0% | [11]; at 11.0 µM -6% | [11]; at 33.0 µM -5% | [11]; at 100.0 µM 38% | [12]; at 1.2 µM -2% | [12]; at 3.7 µM -11% | [12]; at 11.0 µM -10% | [12]; at 33.0 µM -1% | [12]; at 100.0 µM 47% | [13]; at 1.2 µM 1% | [13]; at 3.7 µM -1% | [13]; at 11.0 µM -2% | [13]; at 33.0 µM 0% | [13]; at 100.0 µM 50% | [14]; at 1.2 µM -12% | [14]; at 3.7 µM -14% | [14]; at 11.0 µM -19% | [14]; at 33.0 µM -5% | [14]; at 100.0 µM 62% | [15]; [17] 6% | [16]; at 1.2 µM 4% | [16]; at 3.7 µM 4% | [16]; at 11.0 µM -1% | [16]; at 33.0 µM 0% | [16]; at 100.0 µM 47%

OC1CSCCCSCCSCCCSC1
inactive: [1]; at 1.2 µM -53% | [1]; at 3.7 µM -55% | [1]; at 11.0 µM -49% | [1]; at 33.0 µM -61% | [1]; at 100.0 µM -48% | [2]; at 1.2 µM -12% | [2]; at 3.7 µM -16% | [2]; at 11.0 µM -22% | [2]; at 33.0 µM -25% | [2]; at 100.0 µM -25% | [3]; at 1.2 µM -30% | [3]; at 3.7 µM -52% | [3]; at 11.0 µM -49% | [3]; at 33.0 µM -29% | [3]; at 100.0 µM -35% | [4]; at 1.2 µM -5% | [4]; at 3.7 µM -6% | [4]; at 11.0 µM -10% | [4]; at 33.0 µM -9% | [4]; at 100.0 µM -29% | [5]; at 1.2 µM -28% | [5]; at 3.7 µM -27% | [5]; [17] -11% | [5]; at 11.0 µM -3% | [5]; at 33.0 µM -2% | [5]; [18] -14% | [5]; at 50.0 µM 12.3% | [5]; at 100.0 µM -25% | [6]; at 1.2 µM -22% | [6]; at 3.7 µM -27% | [6]; [17] -48% | [6]; at 11.0 µM -21% | [6]; at 33.0 µM 4% | [6]; [18] 5% | [6]; at 50.0 µM 20.5% | [6]; at 100.0 µM -29% | [7]; at 1.2 µM -35% | [7]; at 3.7 µM -37% | [7]; at 11.0 µM -28% | [7]; at 33.0 µM -36% | [7]; at 100.0 µM -47% | [8]; [17] -1% | [8]; [18] 4% | [8]; at 50.0 µM 28.7% | [9]; at 1.2 µM -5% | [9]; at 3.7 µM -12% | [9]; at 11.0 µM 3% | [9]; at 33.0 µM 17% | [9]; at 100.0 µM 1% | [10]; [17] 12% | [10]; [18] 25% | [10]; at 50.0 µM 10.7% | [11]; at 1.2 µM -8% | [11]; at 3.7 µM 0% | [11]; [17] 16% | [11]; at 11.0 µM 16% | [11]; at 33.0 µM 64% | [11]; at 50.0 µM 69.2% | [11]; at 100.0 µM 68% | [12]; at 1.2 µM -30% | [12]; at 3.7 µM -17% | [12]; at 11.0 µM -16% | [12]; at 33.0 µM -31% | [12]; at 100.0 µM -22% | [13]; at 1.2 µM -4% | [13]; at 3.7 µM 16% | [13]; at 11.0 µM 2% | [13]; at 33.0 µM 16% | [13]; at 100.0 µM -17% | [14]; at 1.2 µM -9% | [14]; at 3.7 µM -5% | [14]; at 11.0 µM -10% | [14]; at 33.0 µM -14% | [14]; at 100.0 µM -24% | [15]; [17] -22% | [15]; [18] 22% | [15]; at 50.0 µM 26.9% | [16]; at 1.2 µM -30% | [16]; at 3.7 µM -41% | [16]; at 11.0 µM -49% | [16]; at 33.0 µM -49% | [16]; at 100.0 µM -75%
active: [11]; [18] 82%

CC1C(NNc2ccccc2)Oc2cc3c(cc2C1c1ccccc1O)OCO3 (stereo unspecified)
active: [1]; at 3.7 µM 99% | [1]; at 11.0 µM 99% | [1]; at 33.0 µM 94% | [1]; at 100.0 µM 94% | [2]; at 1.2 µM 72% | [2]; at 3.7 µM 98% | [2]; at 11.0 µM 99% | [2]; at 33.0 µM 96% | [2]; at 100.0 µM 95% | [3]; at 11.0 µM 71% | [3]; at 33.0 µM 90% | [3]; at 100.0 µM 91% | [4]; at 11.0 µM 99% | [4]; at 33.0 µM 93% | [4]; at 100.0 µM 94% | [5]; at 3.7 µM 95% | [5]; at 11.0 µM 98% | [5]; at 33.0 µM 93% | [5]; [18] 98% | [5]; at 50.0 µM 86.9% | [5]; at 100.0 µM 92% | [6]; at 3.7 µM 80%
inactive: [1]; at 1.2 µM 67% | [3]; at 1.2 µM -1% | [3]; at 3.7 µM 7% | [4]; at 1.2 µM -4% | [4]; at 3.7 µM 63% | [5]; at 1.2 µM 12% | [5]; [17] 17% | [6]; at 1.2 µM 7%
